Rows were chosen to be rich in hits. Some 0.75% of all compounds tested hit in one or more screens of this group.
uPA surface inh: qHTS for Inhibitors of Cell Surface uPA Generation; cell surface uPA generation assay, qHTS; AID 540303, 2011; Potency, µM (doses to about 38.3 µM), for the others: at the highest dose activity change, negative = inhibition, most hits filed as inhibitors; 0.31% of 330,000 active; active = well fitted inhibition curve with a large enough effect; inconclusive = small, poorly fitted or top-dose-only effect; inactive = no such curve, though single readings can be large or run the other way; tested in mouse RAW 264.7 cells; also: potency is read from the fitted curve at half-maximal effect; % is scaled to controls: 0 for no effect and ±100 for the full control effect; nearly all actives have a fitted effect of over 55% in size
PKM2 activator: qHTS Assay for Activators of Human Muscle isoform 2 Pyruvate Kinase | Pyruvate kinase PKM (Homo sapiens), P14618 | purified PKM2, Kinase-Glo ATP luminescence, activation; response scale: 0% is enzyme alone, no compound | Potency, µM (series often up to 57.5 µM), inactives show at the highest dose activation, hits mostly activators | 0.34% of 260,000 active; also: potency is read from the fitted curve at half-maximal effect; % is scaled to controls: 0 for no effect and ±100 for the full control effect; nearly all actives have a fitted effect of over 55% in size
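ATP formation by purified human PK-M2, quantified via coupled luciferase luminescence after 1 h at room temperature with 0.1 mM ADP and 0.5 mM PEP final.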
TSHR antagonist: Antagonists of the Thyroid Stimulating Hormone Receptor: HTS campaign. activity change, negative = inhibition, % at 11.5 µM. Thyrotropin receptor (Homo sapiens), P16473. TSHR-expressing cells, TSH-stimulated cAMP HTRF, 2 h; stronger effect = lower value. 0.2% of 330,000 active;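 active = activity change below a set negative limit, meaning inhibition stronger than a set level, cut at about -70% in these data; inconclusive = activity change between two set negative limits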; also: % is scaled to controls: 0 for no effect and ±100 for the full control effect
Target sequence (P16473 whole entry, looked up): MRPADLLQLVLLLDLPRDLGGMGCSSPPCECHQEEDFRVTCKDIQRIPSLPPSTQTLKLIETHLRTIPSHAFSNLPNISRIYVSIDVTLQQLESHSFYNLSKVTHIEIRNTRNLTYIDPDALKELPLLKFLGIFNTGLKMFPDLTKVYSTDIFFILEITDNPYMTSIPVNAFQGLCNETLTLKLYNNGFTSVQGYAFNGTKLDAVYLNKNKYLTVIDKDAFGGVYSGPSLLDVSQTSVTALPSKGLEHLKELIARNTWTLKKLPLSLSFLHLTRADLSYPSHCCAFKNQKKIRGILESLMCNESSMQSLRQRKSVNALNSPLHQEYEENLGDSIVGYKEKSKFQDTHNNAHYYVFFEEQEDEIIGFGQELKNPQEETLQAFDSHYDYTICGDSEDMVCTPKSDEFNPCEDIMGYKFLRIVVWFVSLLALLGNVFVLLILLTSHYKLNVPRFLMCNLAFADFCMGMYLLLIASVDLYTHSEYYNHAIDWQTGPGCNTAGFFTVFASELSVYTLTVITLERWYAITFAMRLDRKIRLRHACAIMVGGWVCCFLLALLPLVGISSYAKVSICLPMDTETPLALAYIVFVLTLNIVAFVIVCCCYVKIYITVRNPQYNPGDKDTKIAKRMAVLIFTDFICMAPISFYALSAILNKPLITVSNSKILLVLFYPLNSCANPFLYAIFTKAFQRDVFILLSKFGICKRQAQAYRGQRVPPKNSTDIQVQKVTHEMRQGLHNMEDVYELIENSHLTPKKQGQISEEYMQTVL
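TSHR-expressing cells were treated with compounds, then stimulated with TSH at EC80 (4nM final) for 2 hours at 37 deg C. Cellular cAMP was measured by HTRF competition between lysate cAMP and cAMP-d2 for a cryptate-labelled anti-cAMP antibody.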
TCR activator: Activators of T cell receptors: qHTS campaign; 330,000 tested, under 10 active; primary human leukocytes, anti-CD3, IL-2 HTRF, 48 h; AID 504894, 2011; Potency, µM (titrated, usually from 9.22 µM), for the others: at the top dose activation of IL-2 secretion, actives largely listed as activators; also: % of control where 0% means no effect
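Using a-CD3 beads without co-stimulation, primary human leukocytes were exposed to compounds for 48 hr. An HTRF IL-2 kit measured the cytokine, with europium-to-d2 energy transfer producing emission at 665nm upon 320nm excitation.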
HeLa tox: Secondary assay for Activators of Human Pyruvate Kinase M2 isoform - Cell Titer Glo cytotoxicity assay; 230 tested, under 10 active; HeLa viability, CellTiter-Glo ATP luminescence, 24 h; shares compounds with PKM2 activator; activity change, negative = cytotoxicity, % at 57.5 µM; AID 1898, 2009; also: % of control where 0% means no effect
* hit, by the source's call; ? = inconclusive; . = not tested or not shown; [ ] = dose if it differs, or a comment. Unless noted, calls follow the shape of the dose curve; as a rule, active = well fitted curve in the direction sought with a large enough effect; inconclusive = small, poorly fitted or top-dose-only effect, or another doubt; inactive = no such curve, though single readings can be large; an effect the other way counts as inactive or inconclusive.

SMILES	uPA surface inh	PKM2 activator	TSHR antagonist	TCR activator	others
Cc1ccc(Sc2ccc(NC(=O)CCl)cc2)cc1C	12.6µM*	9.1%	2.5	2.3%[46.1 µM]
CCOC(=O)c1ccoc1CSCC(=O)N1CCN(S(=O)(=O)c2ccc(C)cc2)CC1	0.2%	25.1µM*	-5.1	-1.3%
COC(C/C=C\[C@H](O)COCc1ccccc1)OC	-2.9%	.	.	-1.2%
COc1ccc(C[C@H](N)C(=O)N[C@H]2[C@@H](O)[C@H](n3cnc4c(N(C)C)ncnc43)O[C@@H]2CO)cc1	1µM*	.	4.4	3.0%
COc1cc(=O)n(C)c2c(OCC3OC(C)(C)OC3(C)C)cccc12 (stereo not drawn)	3.1%	-1.2%	-8.8	-0.7%
Cc1ccc2[nH]c(-c3cccc(F)c3)cc(=O)c2c1	?	1.9%	3.2	-5.3%
CCCCCN1C=CC(=C2C(=O)c3ccccc3C2=O)C=C1	0.0224µM*	-28.0%	1.6	0.7%
CCN(CC)CCCNc1oc(/C=C/c2ccccc2)nc1C#N	-3.1%	-11.6%	19.6	-8.2%
CSc1nc(N)c2ncn([C@@H]3O[C@H](COP(=O)(O)OP(=O)(O)OP(=O)(O)O)[C@@H](O)[C@H]3O)c2n1	.	.	8.3	.
COc1cc(C(=O)NCCCC2CCCC2)ccc1OC1CCN(C(C)=O)CC1	-10.8%	0.2%	6.1	2.4%
CC(Oc1ccccc1)C(=O)N1CCC2(CC1)CC(=O)c1ccccc1O2 (stereo not drawn)	0.5%	.	33.2	1.6%
O=S(=O)(c1ccc2ccccc2c1)N1CCN=C1SCc1cccnc1	8.0%	17.8µM*	-7.5	2.9%
COc1cc(/C=C2\CCC(C)C3=C(c4cc(OC)c(OC)c(OC)c4)C(C#N)=C(N)OC32)cc(OC)c1OC (stereo not drawn)	-6.7%	.	.	-7.9%
O=C(c1ccc(Cn2cc(Br)cn2)cc1)N1CCN(c2ccccc2)CC1	-17.2%	4.47µM*	-5.0	.
Cc1ccc(-n2nnc(-c3nccn3C)n2)cc1	3.16µM*	-64.7%	-0.6	-2.6%
C[C@H](NC(=O)[C@H]1N2C(=O)c3ccccc3C2SC1(C)C)C(=O)N1CCCCC1 (stereo partly drawn)	7.4%	.	-7.1	-4.6%
CCN1CCN(CCCNC(=O)c2cc3c(s2)-c2ccccc2OC3)CC1	-20.9%	.	-1.8	3.5%
O=C(CSc1ccccc1)N1CCN(S(=O)(=O)c2ccccc2)CC1	-0.2%	2.82µM*	7.9	2.1%
O=S(=O)(Nc1ccc(-n2cccc2)cc1)c1ccccc1	3.3%	15.8µM*	-3.5	-3.1%
COc1cccc(/C=C/C(=O)NNC(=O)c2ccco2)c1OC	2.82µM*	.	25.7	-6.0%
CN1C(=O)c2cccc3c(S(=O)(=O)Nc4ccccc4F)ccc1c23	-10.7%	11.2µM*	-16.9	-2.7%
CCC(C)(C)c1ccc(OCCCC[n+]2ccc(C)cc2)c(C(C)(C)CC)c1	?	0.1%	-0.9	1.2%
COc1ccc(-c2csc(NC(=O)c3ccccc3NS(=O)(=O)c3ccc(C)cc3)n2)cc1	-3.5%	2.9%	-81.7*	-3.7%[46.1 µM]
O=C(Cc1ccccc1)NC1CCN(S(=O)(=O)c2ccc(C(=O)O)cc2)CC1	1.8%	0.1%	37.6	-9.7%
Cc1ccc(S(=O)(=O)N2CCN(C(=O)NCc3ccc(F)cc3)CC2)c(C)c1	0.5%	.	-11.1	-7.1%
SMILES	uPA surface inh	PKM2 activator	TSHR antagonist	TCR activator	others
CC(=O)c1cnc2nc(SCc3ccccc3C)nn2c1C	-1.2%	12.6µM*	9.7	-2.8%
O=S(=O)(NC1CC1)c1ccc(S(=O)(=O)N(Cc2ccccn2)C2CC2)cc1	-13.3%	-0.9%	0.3	-38.8%
Nc1c(C2CCCCC2)c(=O)on1C(=O)c1ccccc1	-1.2%	.	.	3.7%
O=C1CC(c2ccco2)CC2=C1C(c1ccccc1)n1nc(C(F)(F)F)nc1N2 (stereo not drawn)	1.8%	4.47µM*	85.6	0.3%
CCOC(=O)c1ccc(NC(=S)N2CCSC2c2ccc(Br)cc2)cc1 (stereo not drawn)	1.8%	-1.9%	4.6	-11.1%[46.1 µM]
CCOC(=O)c1cc2c(ccn2C)n1CC(=O)N1CCN(c2cccc(C(F)(F)F)c2)CC1	-1.5%	31.6µM*	-5.7	-5.3%
CC(C)(C)NC(=O)C(c1ccncc1)N(Cc1ccc(F)cc1)C(=O)c1ccc(-c2ccccc2)[nH]1 (stereo not drawn)	-4.5%	28.2µM*	11.3	.
O=[N+]([O-])c1c(Nc2ccccc2O)ccc2nonc12	2.5%	15.4%	-13.2	5.8%
O=S(=O)(Nc1ccc(S(=O)(=O)Nc2ccccc2)cc1)c1ccccc1	4.5%	?	3.7	-3.5%
Cc1cccc(CCN2C(N(C)C)=NC[C@@H]2CC(C)C)c1	?	.	1.9	2.6%
Cc1cccc(NC(=O)C2CCN(S(=O)(=O)c3ccc4c(c3)NC(=O)CO4)CC2)c1	-8.2%	.	-134.2*	-10.1%
NS(=O)(=O)c1ccc(CCNC(=O)c2ccc[nH]c2=S)cc1	-1.2%	.	-0.1	4.2%
CCOc1ncccc1C(=O)NCCN1C(=O)S/C(=C/c2cccs2)C1=O	10.7%	15.8µM*	-11.4	-0.3%[46.1 µM]
CC(C)Sc1nc2c([nH]1)c(=N)ncn2Cc1ccccc1	?	14.1µM*	16.2	5.0%	HeLa tox=-1.2
COc1cccc(CNC(=O)c2ccc(OCC(=O)N3CCOCC3)c(OC)c2)c1	8.2%	.	2.6	-6.3%
COc1ccc2c(c1)c1ncn(Cc3ccco3)c(=O)c1n2C	-3.0%	1.26µM*	41.9	1.5%
O=C(/C=C/c1ccc(Br)cc1)NC(=O)c1ccccc1O	-17.3%	1.4%	-36.6	1.5%
CC(C)c1cccc(C(C)C)c1NC(=O)Cn1c(=O)cnc2ccccc21	-6.8%	6.0%	-0.1	-0.8%[46.1 µM]
O=c1cc(N2CCN(c3ccccc3Cl)CC2)[nH]c(=O)n1Cc1ccc(F)cc1	-7.9%	-0.9%	-9.5	2.7%
CC1CCN(CCCNC(=O)CN2C(=O)CSc3ccc(S(=O)(=O)N4CCOCC4)cc32)CC1	3.5%	.	-88.9*	-1.6%
CCCCn1c(=O)[nH]c(=O)c2c1nc(-c1ccc(-c3ccccc3Br)o1)n2CC	-2.9%	15.8µM*	2.8	14.1%
Cc1cc(NC(=O)CSc2nc3c(cc2C#N)CCCC3)no1	-12.7%	?	-4.6	-0.2%[46.1 µM]
Cc1cc(C)cc(NC(=O)CCn2c(=O)c3cccn3c3ccccc32)c1	?	.	-9.9	8.0%
CCOc1ccccc1C1N=C(c2ccc(OC)cc2)CC(c2ccccc2O)N1 (stereo not drawn)	-8.3%	-7.5%	-6.3	-4.7%
Cc1ccc(C(C[N+](=O)[O-])c2c(N)n(C)c(=O)n(C)c2=O)cc1 (stereo not drawn)	10µM*	-1.2%	4.2	4.1%
Cc1ccc(-c2cc(=O)c3cc(C)ccc3[nH]2)cc1	1.12µM*	-6.0%	-11.8	11.4%
CC(NC(=O)CCCc1nnc2n(C)c(=O)c3sccc3n12)c1ccccc1 (stereo not drawn)	-5.0%	.	-0.9	-3.4%
COc1ccccc1N1CCN(S(=O)(=O)CCNC(=O)Cc2ccc(F)cc2)CC1	7.08µM*	.	5.5	-3.6%
COc1cc([N+](=O)[O-])ccc1NC(=O)NCc1cccnc1	3.0%	5.5%	-76.4*	5.2%
COc1cccc(C(=O)Nc2nnc(SCC(=O)Nc3ccc(NC(C)=O)cc3)s2)c1	2µM*	-8.9%	-23.0	-5.8%

Source: PubChem (National Center for Advancing Translational Sciences (NCATS))
